Consider two molecules from PubChem BioAssay AID1649 (The Scripps Research Institute Molecular Screening Center, 2009).

This is one part of the list. Values without a mark were called inactive. Rule as the data show it: active = activation above about 33%; inactive = the rest.

This experiment can be described thus: NPY-Y2 potentiators or agonists, counter-screen for NPY-Y1 potentiator project, cell-based, fluorescence (AID 1649). The following applies: HEK293-CNG cells, membrane-potential fluorescence (FLIPR), 1536-well; at 3.6 µM; stronger effect = higher value. In general terms: Counterscreens check selectivity or assay interference.

For `CSC1=NP(=S)(SC)N(C)c2nc3n(c21)CCC3` (configuration not stated), the activation was 3.63%.
The result for `Cc1nn(Cc2ccccc2Cl)c(Cl)c1C(=O)OC(C(=O)NC(N)=O)C(C)C` (configuration not stated) reads 23.6%.
